Consider 40 compounds from PubChem BioAssay (NCATS).

Results filed as inconclusive are left out. Values without a mark were called inactive. Active and inactive are the calls of the source. Calls follow the shape of the dose curve; as a rule, active = well fitted activation curve with a large enough effect; inconclusive = small, poorly fitted or top-dose-only effect; inactive = flat fitted curve, though single readings scatter.

This experiment is described as follows: qHTS for Hypoxia signaling pathway (HIF-1) agonists against the NCATS CANVASS Library (AID 1347375). Also: 0% is about no effect. Conditions: HRE-bla ME-180 cells, HIF-1 beta-lactamase reporter, 17 h; series mostly up to 38.3 µM. From the text: Natural products and their derivatives continue to be wellsprings of nascent therapeutic potential. However, many laboratories have limited resources for biological evaluation, leaving their previously isolated or synthesized compounds largely or completely untested. To address this issue, the Canvass library of natural products was assembled (https://tripod.nih.gov/canvass), in collaboration with academic and industry researchers, for quantitative high-throughput screening (qHTS) across a diverse set of cell-based and biochemical assays. The pure (>85% purity by liquid chromatography/mass spectrometry [LC/MS]) Canvass library of 346 natural products were submitted by 45 academic laboratories and companies around the world. We collected pure natural products to circumvent deconvolution and structure elucidation due to time and resource limitations. The library was formatted into 1536-well plates and evaluated in 50 qHTS (in an 11-pnt concentration series) bioassays with broad scope of disease-relevant mechanisms. The resulting data set from 50 different assays was then systematically analyzed to identify overall trends and specific natural products with interesting biological activities. Reported herein are the results of each individual qHTS and their corresponding assay protocol. During hypoxic conditions, the cellular responses are regulated in large part through the activation of the heterodimeric transcription factor called hypoxia-inducible factor-1 (HIF-1). The assay used is a beta-lactamase reporter gene under control of the hypoxia responsive element (HRE) that has been stably integrated into ME-180 cells. This assay identifies inducers of the HIF-1-signaling pathway. The cytotoxicity of the compound library against HRE-bla ME-180 cell line was tested in parallel by measuring cell viability using CellTiter-Glo assay (Promega, Madison, WI) in the same assay wells. The compounds were also tested for auto fluorescence that may interfere with the biological target readout resulting in potential false positives and/or negatives. National Center for Advancing Translational Sciences (NCATS), Rockville, MD National Institute of Health (NIH), Bethesda, Maryland
HIF-1 agonist assay protocol: HRE-bla ME-180 cells were dispensed at 2,000 cells per well in 6 uL of assay medium containing 0.5% dialyzed FBS into black wall/clear-bottom 1536-well plates using a Multidrop Combi (Thermo Scientific, Waltham, MA) dispenser. After the assay plates were incubated at 37C and 5% CO2 for 5 hrs, 23 nL of compounds dissolved in DMSO, positive controls or DMSO only was transferred to each well of the assay plate using a Pintool station (Kalypsys, San Diego, CA). The assay plates were incubated at 37C and 5% CO2 for 17 hrs. One uL of LiveBLAzerTM B/G FRET substrate (CCF4-AM) (Life Technologies) was added to each well using a Flying Reagent Dispenser (Aurora Discovery, San Diego, CA). After 2 hr incubation at room temperature, fluorescence intensity (405 nm excitation, 460 nm and 530 nm emissions) was measured using an Envision plate reader (PerkinElmer, Shelton, CT). To assess cell viability (and for data normalization), 4uL of CellTiter-Glo (Promega) was added to the assay plate using the BioRAPTR dispenser and incubated at room temperature for 30 min. Luminescence signal was obtained using the ViewLux microplate reader (PerkinElmer) using a clear emission mirror, and a 15 sec exposure time, 1x binning settings.
On to `C/C=C(/C)c1cc(O)c(C)c2c1Oc1cc(O)cc(C)c1C(=O)O2`, for which the outcome was inactive.
Still for that read-out and setting: as for `C=C[C@@](C)(O)CC[C@@H]1[C@@]2(C)CCCC(C)(C)[C@@H]2CC[C@@]1(C)O`, the entry is “inactive”; as for `COc1ccc2[nH]c3c(c2c1)CCN1C[C@H]2C[C@@H](OC(=O)c4cc(OC)c(OC)c(OC)c4)[C@H](OC)[C@@H](OC)[C@H]2C[C@H]31`, “inactive”.
On the same count and under the same terms, as for `COc1ccc(-c2oc3cc(OC)cc(OC)c3c(=O)c2O)cc1`, the entry is “inactive”; as for `CO[C@H]1[C@@H](OC(=O)/C(C)=C\[C@@H]2O[C@@H]2[C@H]2O[C@H]2C)[C@H](O)[C@H](OCC23C[C@@H]4[C@H](C)CC[C@H]4C4(C=O)CC2C=C(C(C)C)C34C(=O)O)O[C@@H]1C` (stereo not given in full), “inactive”; as for `CCC(=O)N[C@@H](C[C@H](C)C(Cl)(Cl)Cl)C(=O)N1C(=O)C=C(OC)[C@@H]1CC(C)C`, “inactive”.
Still for that read-out and setting: as for `CC(=O)O[C@H]1c2ccccc2-c2c3c(cc4c2[C@@H]1N(C(C)=O)CC4)OCO3`, the entry is “inactive”.
In the case of `CO[C@H]1/C=C/CCCCC(=O)O[C@@H](/C(C)=C/[C@H](C)C(=O)C[C@H](O)CC2CC(=O)NC(=O)C2)[C@@H](C)C1`, the outcome was inactive.
The same measure, in the same setting: the result for `COC(=O)[C@@]1(C)CCC[C@]2(C)c3cc(OC)ccc3CC[C@@H]12` reads “inactive”; that for `C=C[C@](Cl)(CBr)CCC=C(C)C`, “inactive”.
Still for that read-out and setting: as for `C/C=C/c1cc2c(c(=O)o1)C(=O)[C@@H](O)[C@H](C)O2`, the entry is “inactive”.
Still for that read-out and setting: as for `CC(C)=CCCC(C)(O)[C@H]1CC=C(C)C(O)C1` (stereo not given in full), the entry is “inactive”; as for `COc1cc(C2C3=C(Cc4cc5c(cc42)OCO5)C(=O)OC3)cc(OC)c1OC` (stereo not given), “inactive”; as for `COC(=O)c1cc2cc3c(c(O)c2c(=O)o1)OC1(CC3)CC2=C(O1)C(=O)c1c(O)c(OC)cc(OC)c1C2=O` (stereo not given), “inactive”.
Consider `C/C=C(/C)c1c(Cl)c(OC)c(C)c2c1Oc1c(Cl)c(O)c(Cl)c(C)c1C(=O)O2`, for which the outcome was inactive.
Take `CC1=C[C@H]2[C@H]3C(=O)C(c4ccc(O)cc4)=C[C@@]3(c3ccc(O)cc3)[C@@H]1C(=O)[C@]2(C)O`: the compound was classed as inactive.
Same read-out and setting: as for `O=C1c2c(O)cc(O)cc2OC(c2ccc(O)cc2)C1O` (stereo not given), the entry is “inactive”; as for `C[C@@H]1CC[C@]2(C(=O)O)CC[C@]3(C)C(=C2[C@H]1C)CC[C@@H]1[C@@]2(C)CC[C@H](O)C(C)(C)[C@@H]2CC[C@]13C`, “inactive”.
Still for that read-out and setting: as for `C=C1C[C@]23C=CC(=O)[C@@](C)(CCCC(C)C(=O)N[C@@H](CO)C(=O)O)[C@@H]2C[C@@H]1CC3` (stereo not given in full), the entry is “inactive”; as for `C/C=C1/C2=CCCN3C(=O)O[C@H]([C@H]1O)[C@H]23`, “inactive”; as for `COc1cc2ccc(=O)oc2c(O)c1O[C@@H]1O[C@H](CO)[C@@H](O)[C@H](O)[C@H]1O`, “inactive”.
The same measure, in the same setting: the result for `C[C@@]12CCC[C@@](C)(C(=O)O)[C@H]1CC[C@@]13C[C@@H](CC[C@H]12)[C@](C)(O)C3` reads “inactive”; that for `C[C@@]12CCC[C@@](C)(C(=O)OP(=O)(O)OC[C@H]3O[C@@H](n4cnc5c(N)ncnc54)[C@H](O)[C@@H]3O)[C@H]1C[C@@H](O)[C@@]13C[C@@H](CC[C@@H]21)[C@](C)(O)C3`, “inactive”; that for `CC[C@H]1[C@@H](C)[C@@H](c2cc(OC)c(OC)cc2OC)[C@H](C)[C@@H](c2cc(OC)c(OC)cc2OC)[C@@]12C=C(OC)C(=O)C=C2OC`, “inactive”.
Consider `C=C1[C@@]2(C)CC3C4(C)CCC(O)C(C)(C)C4CCC3(C)[C@]1(C(=O)OC)C(=O)C(C)(O)C2=O` (stereo not given in full), for which the result was inactive.
On the same count and under the same terms, as for `COC1C(C)OC(OCC23C[C@@H]4[C@H](C)CC[C@H]4C4(C=O)CC2C=C(C(C)C)C34C(=O)O)[C@@H](O)[C@H]1O` (stereo not given in full), the entry is “inactive”; as for `C[C@H]1CCC2(OC1)O[C@H]1C[C@H]3[C@@H]4CC(=O)[C@]5(O)C[C@H](O)CC[C@@]5(C)[C@H]4CC[C@@]3(C)[C@H]1[C@H]2C` (stereo not given in full), “inactive”; as for `C/C(=C\[C@@H](C)CC/C=C/CC/C=C/C(=O)O)[C@@H](O)[C@H](C)C(=O)CCCC1CC(=O)NC(=O)C1`, “inactive”.
On the same count and under the same terms, the result for `CC(C)[C@@H]1CC(=O)c2coc3c2[C@H]1C[C@@H](C)C3=O` reads “inactive”.
`COc1cc(C2OCC3C(c4ccc(O)c(OC)c4)OCC23)ccc1O` (stereo not given): the activation was -1.39% [at 7.64 µM].
For the compound `CC(=O)Oc1cc2c(c(OC(C)=O)c1C1CCc3cc(Cl)c(Cl)n31)C(=O)n1c-2cc(Cl)c1Cl` (stereo not given), the compound was called inactive.
Still for that read-out and setting: the result for `O=Cc1ccc2n1C[C@]1(C[C@H](O)[C@@H](CO)O1)OC2` reads “inactive”; that for `C=C1C[C@H]2O[C@@H]3[C@@H]4[C@H](CC[C@@](C)(O)[C@@H]42)[C@H](C)COC3(C)[C@@H](OC(=O)CCCCCCC)C[C@H]1O` (stereo not given in full), “inactive”.
Still for that read-out and setting: as for `CCC(C)=C1OC(=O)[C@H](C)[C@H](O)[C@H](Cc2cccnc2)NC(=O)C(NC(=O)c2ncccc2O)C(C)OC1=O` (stereo not given in full), the entry is “inactive”; as for `COc1cc2c(cc1OC)[C@@H](c1ccc3c(c1)OCO3)C(C)[C@@H](C)C2=O` (stereo not given in full), “inactive”; as for `CC[C@H](O)CCCCC[C@@H]1NC(=O)[C@H]2CCCCN2C(=O)[C@H]([C@H](C)CC)NC(=O)[C@H](Cc2cn(OC)c3ccccc23)NC1=O`, “inactive”.
Still for that read-out and setting: the result for `COc1ccc([C@@H]2c3cc4c(cc3C(=O)C(C)C2C)OCO4)cc1OC` (stereo not given in full) reads “inactive”; that for `C/C(=C\[C@H](C)C(=O)C[C@H](O)CC1CC(=O)NC(=O)C1)[C@@H]1OC(=O)CCCC/C=C/C[C@@H](O)[C@@H]1C`, “inactive”.
On to `C=C[C@]1(C)CC[C@@H]([C@H](C)C(=O)/C=C/C(C)(C)O)O1`, for which the compound was classed as inactive.
The same measure, in the same setting: the result for `CO[C@@H]1[C@H](O)[C@@H](C)O[C@@H](OC[C@@H]2C(C)OC(=O)/C=C/[C@H](C)C(O[C@@H]3O[C@H](C)CC4(OC(=O)O[C@@H]4C)C3O)[C@@H](C)CC(C)C(=O)/C=C/[C@H]3OC23)[C@@H]1OC` (stereo not given in full) reads “inactive”.
